Assay outcomes from PubChem.
PLK1 PBD block – blocks phosphopeptide binding to human PLK1 polo-box domain. P53350. Plk1 PBD binding of FITC phosphopeptide, fluorescence polarization. Potency, µM, for inactives: max response, negative = inhibition, most hits filed as inhibitors. hit rate 2.8% among 360,000. AID 720504; note: series mostly up to about 57 µM; % is set by controls: 0 for no effect and ±100 for the full control effect; nearly all actives have a fitted effect of over 65% in size
TrxR1 substrate – is turned over as a substrate by rat TrxR1; Potency, µM (top dose mostly 114 µM), inactives show at the highest dose activity change, negative = substrate turnover; hit rate 0.01% among 390,000; purified TrxR1 substrate turnover, NADPH consumption readout; note: % is set by controls: 0 for no effect and ±100 for the full control effect; nearly all actives have a fitted effect of over 50% in size
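Rat TrxR1, dispensed at 90 nM, was prereduced with 400 uM NADPH (final) for 5 min at ~22 deg C, then incubated with compound 15 min before 400 uM selenite. A first-read NADPH fluorescence drop versus no-compound background flagged substrates.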
Sfp PPTase inh – blocks B. subtilis Sfp PPTase activity; Biochemical Sfp PPTase activity, qHTS; Potency, µM, inactives show largest response in the series, negative = inhibition, actives largely listed as inhibitors; Q9F4F7; hit rate 3.5% among 310,000;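 note: the enzyme is Sfp with the accession as filed and its product quenches rhodamine fluorescence; 0% = enzyme reaction without inhibitor and -100% = no enzyme wells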
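Step 1, compound plus 15 nM Sfp-PPTase, 15 min, room temperature. Step 2, add rhodamine-CoA (5 uM) and BHQ-2-YbbR (12.5 uM). Step 3, read 525/598 nm fluorescence at 0 and 30 min.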
VDR inh – inhibitors of human vitamin D receptor | VDR-SRC2-3 peptide fluorescence polarization, 2 h | hit rate 0.93% among 400,000 | Potency, µM, for the others: max response, negative = inhibition, most hits filed as inhibitors | AID 504847 | P11473; note: % is set by controls: 0 for no effect and ±100 for the full control effect
Target sequence (P11473 whole entry, looked up): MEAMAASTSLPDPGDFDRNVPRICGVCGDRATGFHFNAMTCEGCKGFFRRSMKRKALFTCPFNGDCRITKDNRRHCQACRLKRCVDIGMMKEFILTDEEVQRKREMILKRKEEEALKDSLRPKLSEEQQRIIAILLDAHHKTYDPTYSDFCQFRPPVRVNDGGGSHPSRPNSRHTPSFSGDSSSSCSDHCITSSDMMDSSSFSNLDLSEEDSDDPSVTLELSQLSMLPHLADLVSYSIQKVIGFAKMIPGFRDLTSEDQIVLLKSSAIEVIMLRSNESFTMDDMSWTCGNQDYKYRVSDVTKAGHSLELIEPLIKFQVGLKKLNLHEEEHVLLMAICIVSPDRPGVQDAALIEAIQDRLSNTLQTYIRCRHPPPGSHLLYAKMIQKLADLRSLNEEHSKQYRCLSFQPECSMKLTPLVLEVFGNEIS
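VDR–SRC2-3 interaction, FP format. Cmpds 23 nl via pintool, brief spin, 2 h ambient incubation.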
rTrxR1 inhibitor – blocks rat thioredoxin reductase 1 | O89049 | recombinant rTrxR1, NADPH fluorescence consumption, selenite substrate | Potency, µM (doses to about 114 µM), for inactives: at the highest dose activity change, negative = inhibition, most hits filed as inhibitors | hit rate 1% among 390,000; note: % is set by controls: 0 for no effect and ±100 for the full control effect; nearly all actives have a fitted effect of over 65% in size
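Rat TrxR1 (90 nM in the dispensed reagent) was pre-reduced with 400 uM NADPH for 5 min at room temperature, then incubated with compound for 15 min. After 400 uM selenite was added, NADPH fluorescence (Ex 340/Em 450 nm) was followed for 8 min.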
mIDH1 inhibitor – blocks human mutant IDH1 R132H enzyme; O75874; IDH1-R132H enzyme, NADPH consumption, diaphorase/resazurin fluorescence; Potency, µM (titrated, usually from 76.6 µM), without a hit: top-dose activity change, negative = inhibition, most hits filed as inhibitors; hit rate 0.093% among 390,000; AID 602179; note: % is set by controls: 0 for no effect and ±100 for the full control effect; nearly all actives have a fitted effect of over 65% in size
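IDH1-R132H (0.5 ug/mL) preincubated 30 min with compound, then NADPH (0.016 mM) and alpha-KG (2 mM) added; 80 min at RT, pH 7.5. Remaining NADPH coupled via diaphorase/resazurin to fluorescence (540/590 nm); concentration-response curves normalized to no-enzyme control.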
VDR confirm – inhibits human vitamin D receptor, primary hit validation. Potency, µM, actives largely listed as inhibitors. shares compounds with VDR inh. VDR-coactivator inhibition assay, qHTS confirmation. hit rate 89% among 840. AID 602199
VDR FP – blocks human VDR-coactivator binding in fluorescein assay | Potency, µM (top dose mostly 57.1 µM), inactives show at the highest dose activity change, negative = inhibition, most hits filed as inhibitors | hit rate 48% among 840 | shares compounds with VDR inh | VDR-coactivator binding, fluorescein fluorescence polarization
VDR bla – VDR (human) inhibition, cell-based beta-lactamase validation; hit rate 23% among 840; Potency, µM (doses to about 46.1 µM), without a hit: at the top dose activity change, negative = inhibition, actives largely listed as inhibitors; AID 602202; VDR beta-lactamase reporter cells, FRET ratio; cells co-treated with VDR agonist LG190178; shares compounds with VDR inh; note: % is set by controls: 0 for no effect and ±100 for the full control effect
VDR viability – counter-screen for vitamin D receptor inhibitors: cytotoxicity. hit rate 18% among 840. Potency, µM (titrated, usually from 48.3 µM), for inactives: at the top dose activity change, negative = cytotoxicity, usual class: cytotoxic. shares compounds with VDR inh. cytotoxicity counter-screen, cell viability, qHTS;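 note: plate controls were DMSO for no effect and high-concentration cycloheximide for full effect; nearly all actives have a fitted effect of over 75% in size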
The depositor's hits bear a star; ? = inconclusive; / = no result shown; [ ] = remark or other dose. Hits are enriched below; roughly 5.2% of the tested compounds scored in any of these assays. Calls come from the whole dose curve; as a rule, active = well fitted curve in the direction sought with a large enough effect; inconclusive = small, poorly fitted or top-dose-only effect, or another doubt; inactive = no such curve, though single readings can be large; an effect the other way counts as inactive or inconclusive. Potency is the fitted concentration of half-maximal effect.

SMILES | PLK1 PBD block | TrxR1 substrate | Sfp PPTase inh | VDR inh | rTrxR1 inhibitor | mIDH1 inhibitor | VDR confirm | VDR FP | VDR bla | VDR viability
COc1ccc(S(=O)(=O)NCC(c2ccco2)S(=O)(=O)c2cccs2)cc1C (stereo not drawn) | / | 2%[57.1 µM] | / | 10% | ? | 7% | / | / | / | /
N#Cc1c(NC(=O)Cn2nc(C(F)(F)F)c3c2CCCC3)sc2c1CCC2 | 3µM* | -9% | ? | 79µM* | -26% | 2% | 6.7* | ? | 4% | 0%
CCS(=O)(=O)c1ncc(Cl)c(C(=O)Nc2ccc(S(=O)(=O)N3CCC(C)CC3)cc2)n1 | ? | -1% | -19% | 14µM* | 8.9µM* | 1% | 5.3* | 3.5µM* | 8.2µM* | 3.7µM*
CC1CC=CC2C1C(=O)N(Cc1ccccc1)C2c1ccc2ccccc2c1Br (stereo not drawn) | / | 4% | ? | -19% | ? | / | / | / | / | /
Cc1cc(C)c(S(=O)(=O)/N=C2/C=C(SCC(=O)O)C(=O)c3ccccc32)cc1C | 0.84µM* | -6% | 22µM* | 7.9µM* | ? | 13% | 4.2* | ? | -1% | ?
O=C(O)CSc1cc(NS(=O)(=O)c2ccc(Cl)cc2)c2ccccc2c1O | 1.3µM* | -20% | 10µM* | 3.5µM* | ? | 19% | 30* | ? | ? | ?
Cc1cc2nc3ccc(N(C)C)cc3nc2cc1N | ? | -2% | / | 79µM* | 6% | 17% | 19* | 92% | 18% | ?
COc1ccc(/C=C/C(=O)c2ccc([N+](=O)[O-])o2)cc1OC | ? | -15% | / | 18µM* | 14µM* | ? | 3.5* | 3.5µM* | 3.3µM* | 17µM*
Cn1c(/C(C#N)=C/c2ccc(C(F)(F)F)cc2)nc2ccccc21 | / | 0% | / | 28µM* | -27% | / | 14* | 8.9µM* | 18µM* | ?
COc1cc(/C=C2\C(=O)N(CCC#N)N=C2C)c(Br)cc1OC(C)C | 1.7µM* | -1% | 8% | ? | ? | 3% | 8.4* | ? | 19% | 18%
CCCc1c(C(=O)N/N=C/c2ccc3c(c2)OCO3)nnn1-c1nonc1N | -3% | / | / | / | / | -4% | / | / | / | /
O=C1C(=O)c2c(C(=O)c3ccccc3)coc2-c2ccccc21 | ? | -16% | 56µM* | 3.2µM* | -8% | 20% | 4.2* | ? | ? | 18µM*
Cc1sc2nc(C3CCCCC3)nc(SCC(=O)N3CC(=O)Nc4ccccc43)c2c1C | -9% | 3% | 0% | 4% | 4% | 2% | / | / | / | /
O=C(c1ccccc1)c1cc2ccccc2oc1=O | 0% | -1% | 8% | 19% | 7% | -8% | / | / | / | /
Fc1ccc(Cn2c(-c3cccc(Br)c3)nc3ccccc32)cc1 | / | -7%[57.1 µM] | / | 0% | 2%[57.1 µM] | -19% | / | / | / | /
Cc1ccc(Nc2nc(-c3ccccc3)c(CC(=O)O)s2)cc1 | ? | 5%[57.1 µM] | 0% | 9% | 19%[57.1 µM] | -5% | / | / | / | /
CC(C)NC(=O)N1CC2(CCN(S(=O)(=O)c3ccccc3)CC2)C1 | / | / | 4% | 4% | / | / | / | / | / | /
O=C1/C(=C/c2ccncc2)CCC/C1=C\c1ccncc1 | 21µM* | -6% | ? | 7.1µM* | ? | ? | 5.3* | 3.5µM* | 3.3µM* | 21µM*
S=C(N/N=C/c1cccc2ccccc12)Nc1cccc(Cl)c1 | -12% | 6% | 18% | -9% | -3% | -1% | / | / | / | /
COc1ccc(/C=C/c2cnc3ccccc3n2)cc1OC | / | -9% | / | / | -1% | / | / | / | / | /
COC(=O)c1ccc(NC(=O)c2nc(S(=O)(=O)Cc3cccc(C)c3)ncc2Cl)cc1 | ? | -2% | ? | 20µM* | 20µM* | 2% | 6* | ? | 15µM* | 12µM*
Cc1ccc(C(=O)CSc2nnc(-c3ccccc3N)n2C)cc1C | -7% | -6% | 7% | -3% | 2% | 9% | / | / | / | /
CN(C)c1ccc(C=Nc2ccc(N(C)C)cc2)cc1 | -9% | 0%[57.1 µM] | 22µM* | ? | -41% | 23% | 10* | ? | 6% | -11%
CCn1c(CSc2nnc(-c3ccncc3)n2CCOC)nc2cc(C(=O)O)ccc21 | -7% | -3% | -3% | 13µM* | 15%[57.1 µM] | -2% | 21* | 22% | 5% | 19%
CCc1ccc2c(c1)/C(=C/C(=O)c1cccs1)C(=O)N2 | ? | 4% | 45µM* | 25µM* | -31% | 8% | 15* | 8.9µM* | ? | ?
SMILES | PLK1 PBD block | TrxR1 substrate | Sfp PPTase inh | VDR inh | rTrxR1 inhibitor | mIDH1 inhibitor | VDR confirm | VDR FP | VDR bla | VDR viability
O=C1C(Cl)=C(NS(=O)(=O)c2ccc([N+](=O)[O-])cc2)C(=O)c2ccccc21 | ? | -13% | -18% | 22µM* | 0.79µM* | 4% | 6* | ? | ? | ?
C=CCc1c(C)nc(-c2ccccc2)nc1Nc1ccc(O)cc1 | -7% | -16% | -15% | 0% | -3% | -1% | / | / | / | /
CCOC(=O)c1c(-c2ccccc2)csc1NC(=O)c1nc(S(=O)(=O)CC)ncc1Cl | / | 0% | / | 18µM* | 3.2µM* | -9% | 3.2* | ? | 4.6µM* | 21µM*
COC(=O)c1c(C)c2c(c(C)c1O)OC(=O)c1c(C)c(Cl)c(O)c(Cl)c1O2 | / | / | -1% | ? | / | / | / | / | / | /
N#CC(=C=[N-])c1nc2ccccc2nc1-[n+]1cccc(NC(=O)c2ccc(F)cc2)c1 | / | / | -20% | / | / | / | / | / | / | /
O=C1CSC(=Nc2ccccc2[N+](=O)[O-])N1 | -25% | -5% | 20% | 6% | 7% | 12% | / | / | / | /
Cc1ccc(CN2[C@@H](CC(C)C)COCCS2(=O)=O)cc1 | -4% | -6% | / | -4% | 2% | -16% | / | / | / | /
COCCNC(=O)C1(C(F)(F)F)C/C(=C\CCO)CCCO1 (stereo not drawn) | / | 3% | 21% | -13% | 7%[57.1 µM] | / | / | / | / | /
COc1ccc(/C=C2\C(=O)ON=C2c2ccccc2)cc1OC | 3µM* | 11% | 22µM* | 35µM* | 32µM* | 7% | 19* | ? | -15% | -2%
